Several values for one entry are separate records, joined by “and”; a condition that tells them apart may be missing. Equal entries are not always repeated. Results filed as inconclusive are left out. A call without a number means that no potency is given here. Activity calls are given as the source filed them. The call rests on the fitted dose curve; in most records, active means well fitted inhibition curve with a large enough effect; inconclusive means small, poorly fitted or top-dose-only effect, or effect the other way; inactive means no such curve, though single readings can be large or run the other way.

This test deals with Nuclear receptor ROR-alpha (Homo sapiens) (UniProt P35398). As to the kind of experiment: ROR alpha selectivity assay for inhibitors of ROR gamma transcriptional activity. The settings on record: Drosophila S2 Gal4-RORalpha UAS-luciferase, 20 h; series mostly up to 92.2 µM. An excerpt:
NIH Molecular Libraries Probe Production Network [MLPCN] NIH Chemical Genomics Center [NCGC] MLPCN Grant: R03 DA026211-01 Assay Provider: Dan Littman, New York University Assay Overview: The retinoic acid-related orphan receptor (ROR) gamma is a transcription factor that has a central role in the differentiation of Th17 cells, a subset of T helper cells that secrete the inflammatory cytokines IL-17A, IL-17F, and IL-22. Th17 cells have been implicated in graft versus host disease, autoimmune disease and asthma. RORgamma is induced in naive T helper cells in the presence of TGF-beta combined with IL-6, IL-21, or IL-23, and thereafter directs the expression of the Th17 lineage cytokines. To identify nonselective inhibitors, a Drosophila Schneider cell line was stably transfected with two vectors: a gene expressing a fusion of the Gal4 DNA binding domain and the transactivation domain of the ROR alpha, under the control of the metallothionine promoter and a Photinus luciferase reporter regulated by the Gal4 binding site enhancer, UAS. […] Small molecule inhibitors that inhibit RORgamma and RORalpha, or components common to both, will be active in both assays and thus scored as nonselective.
Assay Protocol Summary: For screening, 600 cells in 4 uL/well were dispensed into white solid 1536-well plates (Grenier) using a solenoid-based dispenser. Following transfer of 23 nL compound or DMSO vehicle by a pin tool, the plates were incubated 1 hr at ambient temperature, and 1 uL/well copper sulfate (700 uM final concentration) was added. The plates were centrifuged 15 s at 1000 RPM and incubated 20 hr at ambient temperature. After addition of 1.5 uL Photinus luciferase detection reagent, the plates were incubated 10 min at ambient temperature and then read by an ViewLux (Perkin Elmer) to detect luminescence.
As for `CCOc1cccc(-c2cc(-c3n[nH]c(=S)n3CC)c3ccccc3n2)c1`, the Potency was 7.24 µM (active) and 18.2 µM (active).

Consider `CC1=C(\C=C/C(C)=C/C=C\C(C)=C\C(=O)O)C(C)(C)CCC1`, for which the activity change, negative = inhibition is 18.6% [at 20 µM] (inactive).

Consider `COc1cc(O)c(C(CC(=O)N2CCCC(C)C2)c2ccccc2)c(OC)c1` (stereo not given), for which the Potency result was “inactive”.

For the compound `COc1ccc(C(CC(=O)N2CCCC(C)C2)c2c(O)cc(OC)cc2OC)cc1` (stereo not given), the Potency entry is “inactive”.

For `O=C(NC(=S)Nc1nc(-c2ccccc2)cs1)c1cccnc1`, the Potency is 32.3 µM (active).

Turning to `COC(=O)Cn1c(CN2CCc3ccccc3C2)nc2c1c(=O)n(C)c(=O)n2C`, the Potency was 18.2 µM (active).

Turning to `CCn1cc(C(=O)O)c(=O)c2cnc(N3CCN(C(=S)NC(=O)c4ccccc4)CC3)nc21`, the Potency was 22.9 µM (active).

Take `COc1cc(O)c(C(CC(=O)N2CCCC(C)C2)c2ccc(-c3ccccc3)cc2)c(OC)c1` (stereo not given): the Potency result is “inactive”.

Consider `COc1cc(O)c(C(CC(=O)N2CC(C)NC(C)C2)c2ccc3c(c2)OCO3)c(OC)c1` (stereo not given), for which the Potency result was “inactive”.

Consider `Cc1ccc(C)c(/C=N/n2cc(-c3ccccc3)[nH]c2=S)c1`, for which the Potency is 0.911 µM (active).

On to `CC1CCCN(C(=O)CC(c2ccccc2)c2ccc(O)cc2)C1` (stereo not given), for which the Potency result was “inactive”.

In the case of `O=S(=O)(c1ccc(NC(=S)N/N=C/c2ccc(Oc3ccccc3)cc2)cc1)N1CCOCC1`, the Potency is 2.57 µM (active).

With `CCNC(=O)CCc1nc(-c2ccc(C(C)(C)C)cc2)no1`, the Potency is 0.162 µM (active).

As for `COc1cc(O)c(C(CC(=O)N2CCC(C)CC2)c2ccc3c(c2)OCO3)c(OC)c1` (stereo not given), the Potency result was “inactive”.

For the compound `O=C(CCCN1C(=O)/C(=C/c2ccccc2Cl)SC1=S)Nc1cccnc1`, the Potency is 1.82 µM (active).

Take `CC(C)(C)c1ccc(-c2noc(CCC(=O)Nc3cccnc3)n2)cc1`: the Potency was 0.0457 µM (active).

Turning to `Cc1cccc(C(CC(=O)NCc2ccco2)c2ccccc2)c1O` (stereo not given), the Potency entry is “inactive”.

Turning to `Cc1ccc(OCCCC(=O)Nc2nc3ccccc3[nH]2)cc1`, the Potency was 8.12 µM (active).

On to `COc1ccccc1C(CC(=O)N1C[C@H](C)C[C@H](C)C1)c1ccccc1` (stereo not given in full), for which the Potency was 51.2 µM (active).

For `COc1cc(O)c(C(CC(=O)N2CCCC(C)C2)c2ccccc2OC)c(OC)c1` (stereo not given), the Potency result was “inactive”.

For the compound `COCOc1cc(OC)cc(OC)c1C(CC(=O)N1CC(C)CC(C)C1)c1ccc2c(c1)OCO2` (stereo not given), the Potency entry was “inactive”.

As for `COc1cc(O)c(C(CC(=O)N2CCC(c3ccccc3)CC2)c2ccc3c(c2)OCO3)c(OC)c1` (stereo not given), the Potency entry is “inactive”.

Take `CC(C)(C)c1ccc(S(=O)(=O)Nc2ccc(C(O)(C(F)(F)F)C(F)(F)F)cc2)cc1`: the Potency is 18.2 µM (active).

Consider `COC(=O)c1ccc(OCC(=O)c2ccc(O)cc2O)cc1`, for which the Potency was 0.0575 µM (active).

With `COc1cc(O)c(C(CC(=O)N2CCC[C@@H](C)C2)c2ccc3c(c2)OCO3)c(OC)c1` (stereo not given in full), the Potency entry was “inactive”.

Take `COc1ccc(C(CC(=O)N2CCCC(C)C2)c2ccccc2)cc1` (stereo not given): the Potency entry is “inactive”.

`COc1cc(O)c(C(CC(=O)Nc2cccc3ccccc23)c2ccc3c(c2)OCO3)c(OC)c1` (stereo not given): the Potency entry is “inactive”.

Take `COc1cc(O)c(C(CC(=O)N2CCCCC2C)c2ccc3c(c2)OCO3)c(OC)c1` (stereo not given): the Potency result is “inactive”.

For `COc1cc(O)c(C(CC(=O)N2CCCC(CN3CCCCC3)C2)c2ccc3c(c2)OCO3)c(OC)c1` (stereo not given), the Potency result is “inactive”.

As to `CC1CCCN(C(=O)CC(c2ccccc2)c2ccccc2O)C1` (stereo not given), the Potency entry was “inactive”.

Take `COc1cc(OC)c(C(c2ccccc2)C(C)(C)C(=O)N2CC(C)CC(C)C2)c(OC)c1` (stereo not given): the Potency is 16.2 µM (active).

Regarding `COc1cc(O)c(C(CC(=O)N2CCCC(C)(C)C2)c2ccc3c(c2)OCO3)c(OC)c1` (stereo not given), the Potency entry is “inactive”.

With `COc1cc(C)nc(-n2nc(C)cc2OC)n1`, the Potency is 8.12 µM (active).

For the compound `COc1ccc(CNC(=O)[C@H](Cc2ccccc2)NC(=O)C2CCN(C(=O)[C@@H]3CCCN3C(=O)OC(C)(C)C)CC2)cc1`, the Potency entry was “inactive”.

Turning to `COc1cc(O)c(C(CC(=O)N2CCCC(C#N)C2)c2ccc3c(c2)OCO3)c(OC)c1` (stereo not given), the Potency result is “inactive”.

In the case of `COc1ccc(-c2c[n+]3c(n2-c2ccc(C)cc2)CCCCC3)cc1`, the Potency is 10.2 µM (active).

With `CCOC(=O)Cn1c(CN2CCc3ccccc3C2)nc2c1c(=O)n(C)c(=O)n2C`, the Potency was 16.2 µM (active).

Turning to `COCC1CCCCN1C(=O)c1cc(COc2ccc3ncccc3c2)on1` (stereo not given), the Potency is 14.4 µM (active).

`CC1CCCN(C(=O)CC(c2ccc3c(c2)OCO3)c2cc(C(C)C)ccc2O)C1` (stereo not given): the Potency result is “inactive”.

Take `Cc1nn(-c2cc(C)c3ccccc3n2)c2c1C1C(C2)C1(C)C` (stereo not given): the Potency is 8.12 µM (active).

The values above are taken from PubChem BioAssay AID489039 (National Center for Advancing Translational Sciences (NCATS), 2010).
